Entries with a potency or affinity are not part of this list. Inconclusive results are not listed. Calls of active or inactive are those of the source. Unless noted, the rule behind the calls is not given here.
What was measured:
[1] = RMG-1 ovarian cancer cell viability loss – cherry-pick, dose response (AID 687029;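 active = signal drop whose fitted half-maximal concentration is at most twice the top valid dose, in every test run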;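 note: cells exposed to compound for 96 hours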)
[2] = IOSE-T80 viability loss, PAX8-independent line – cell-based, cherry-pick, selectivity assay for PAX8 inhibitor project, dose response (AID 687032;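 active = fitted half-maximal concentration for viability loss no higher than twice the top valid dose, in every repeat run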;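 note: cells exposed to compound for 96 h before reading; 0% = neutral control wells and -100% = 2 µM mitoxantrone kill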)
[3] = CMV-driven luciferase expression suppression in HEK293 – cell-based, luminescence, dry powder, counter-screen for Pax8 inhibitor project, dose response (AID 743020;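 active = signal-lowering compounds whose fitted half-maximal concentration is at or below twice the top tested dose in every run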;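 note: HEK293 cells stably expressing the CMV luciferase reporter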)
[4] = general cell-killing toxicity readout – plate reader, dry powder samples, cytotoxicity control for PAX8 inhibitor project, dose response (AID 743021)
[5] = IGROV1 cell killing – plate reader, dry powder samples, PAX8 inhibitor project, dose response (AID 743043);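 note: more negative means fewer viable cells or more cytotoxicity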
[6] = OVCAR-3 cell viability loss – plate reader, dry powder samples, PAX8 inhibitor project, dose response (AID 743044); conditions: max activity: at 35 µM, active compounds read low unless noted
[7] = toxicity toward immortalized ovarian surface epithelium – cell-based, plate reader, dry powder samples, cytotoxicity control for PAX8 inhibitor project, dose response (AID 743045);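 note: 0% = neutral control median and -100% = positive control median; more negative values mean more cell killing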
[8] = A2780 cell killing – plate reader, dry powder samples, cytotoxicity control, dose response (AID 743046);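 note: 0% = neutral control wells and -100% = cytotoxic reference compound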
[9] = OVCAR8 cell viability loss – plate reader, dry powder samples, PAX8 project, dose response (AID 743197)

Measured: max activity

C[C@@H]1CCCCO[C@H](CN(C)C(=O)Nc2ccc(C(F)(F)F)cc2)[C@H](C)CN([C@@H](C)CO)C(=O)c2cc(NS(=O)(=O)c3ccc(Cl)cc3)ccc2O1
inactive: [1] | [2] | [3] | [4] | [5] | [6] -7.31% | [7] | [8] | [9]

C[C@H](CO)N1C[C@H](C)[C@@H](CN(C)Cc2ccc(Cl)c(Cl)c2)OCCCC[C@H](C)Oc2ccc(NC(=O)Nc3ccc(C(F)(F)F)cc3)cc2C1=O
inactive: [1] | [2] | [3] | [4] | [5] | [6] 35.5% [at 2.1 µM, active compounds read low] | [7] | [8] | [9]

O=C(C[C@H]1CC[C@H]2[C@@H](COC[C@@H](O)CN2S(=O)(=O)c2ccccc2Cl)O1)N1CCC(Cc2ccccc2)CC1
inactive: [1] | [2] | [3] | [4] | [5] | [6] 32.6% [at 1 µM, active compounds read low] | [7] | [8] | [9]

C[C@@H]1CCCCO[C@@H](CN(C)C(=O)C2CCCCC2)[C@H](C)CN([C@@H](C)CO)C(=O)c2cc(NS(=O)(=O)c3ccc(Cl)cc3)ccc2O1
inactive: [1] | [2] | [3] | [4] | [5] | [6] -23.1% | [7] | [8] | [9]

C[C@H](CO)N1C[C@H](C)[C@@H](CN(C)CC2CCCCC2)Oc2ccc(NC(=O)Nc3ccc4c(c3)OCO4)cc2CC1=O
inactive: [1] | [2] | [3] | [4] | [5] | [6] 15.5% [at 1 µM, active compounds read low] | [7] | [8] | [9]

C[C@H]1CCCCO[C@@H](CN(C)C(=O)c2ccccc2)[C@@H](C)CN([C@@H](C)CO)C(=O)c2cc(NC(=O)Nc3ccc(C(F)(F)F)cc3)ccc2O1
inactive: [1] | [2] | [3] | [4] | [5] | [6] 13.2% [at 1.1 µM, active compounds read low] | [7] | [8] | [9]

C[C@@H]1CCCCO[C@H](CN(C)C(=O)Cc2ccccc2)[C@H](C)CN([C@@H](C)CO)C(=O)c2cc(NC(=O)Nc3ccc(C(F)(F)F)cc3)ccc2O1
inactive: [1] | [2] | [3] | [4] | [5] | [6] 13.6% | [7] | [8] | [9]

CCCC(=O)Nc1ccc2c(c1)C(=O)N(C)C[C@@H](OC)[C@H](C)CN(Cc1ccc(-c3ccccn3)cc1)[C@H](C)CO2
inactive: [1] | [2] | [3] | [4] | [5] | [6] 8.7% [at 0.5 µM, active compounds read low] | [7] | [8] | [9]

C[C@@H]1CN([C@H](C)CO)C(=O)c2cc(NC(=O)Nc3ccccc3)ccc2O[C@@H](C)CCCCO[C@H]1CN(C)Cc1ccc(Cl)c(Cl)c1
inactive: [1] | [2] | [3] | [4] | [5] | [6] -19.3% | [7] | [8] | [9]

Cc1ccc(S(=O)(=O)N[C@@H]2C=C[C@@H](CC(=O)N3CCC(Cc4ccccc4)CC3)O[C@@H]2CO)cc1
inactive: [1] | [2] | [3] | [4] | [5] | [6] -14.5% [at 16 µM, active compounds read low] | [7] | [8] | [9]

CC(C)CC#Cc1ccc2c(c1)O[C@H](CN(C)S(=O)(=O)c1ccc(F)cc1)[C@H](C)CN([C@@H](C)CO)S2(=O)=O
inactive: [1] | [2] | [3] | [4] | [5] | [6] -39.6% | [7] | [8] | [9]

Cc1ccc(S(=O)(=O)Nc2ccc3c(c2)C(=O)N([C@@H](C)CO)C[C@@H](C)[C@@H](CN(C)Cc2ccc(Cl)c(Cl)c2)OCCCC[C@@H](C)O3)cc1
inactive: [1] | [2] | [3] | [4] | [5] | [6] -8.95% | [7] | [8] | [9]

COc1ccccc1S(=O)(=O)N(C)C[C@@H]1Oc2cc(C#CCC3CCCC3)ccc2S(=O)(=O)N([C@@H](C)CO)C[C@@H]1C
inactive: [1] | [2] | [3] | [4] | [5] | [6] -15.5% | [7] | [8] | [9]

C[C@@H]1CCCCO[C@H](CN(C)S(=O)(=O)c2cccs2)[C@H](C)CN([C@@H](C)CO)C(=O)c2cc(NC(=O)CCC(F)(F)F)ccc2O1
inactive: [1] | [2] | [3] | [4] | [5] | [6] -17.7% | [7] | [8] | [9]

Cc1ccc(S(=O)(=O)N(C)C[C@H]2Oc3ccc(NC(=O)Nc4ccc(C(F)(F)F)cc4)cc3CC(=O)N([C@@H](C)CO)C[C@H]2C)cc1
inactive: [1] | [2] | [3] | [4] | [5] | [6] 15.5% [at 0.26 µM, active compounds read low] | [7] | [8] | [9]

CN1C[C@@H]2[C@H](c3ccccc31)[C@H](CO)N2Cc1ccccc1Cl
inactive: [1] | [2] | [3] | [4] | [5] | [6] 22.5% | [7] | [8] | [9]

O=C(Nc1cccc(F)c1)N[C@@H]1CC[C@@H](CCNS(=O)(=O)c2cccc(Cl)c2)O[C@@H]1CO
inactive: [1] | [2] | [3] | [4] | [5] | [6] -20.4% [at 0.5 µM, active compounds read low] | [7] | [8] | [9]

Cc1ccc(S(=O)(=O)N(C)C[C@@H]2Oc3cc(C#Cc4ccncc4)ccc3S(=O)(=O)N([C@@H](C)CO)C[C@H]2C)cc1
inactive: [1] | [2] | [3] | [4] | [5] | [6] -28.9% [at 16 µM, active compounds read low] | [7] | [8] | [9]

C[C@@H]1CCCCO[C@@H](CN(C)Cc2ccc(Cl)c(Cl)c2)[C@H](C)CN([C@@H](C)CO)C(=O)c2cc(NC(=O)Cc3ccccc3)ccc2O1
inactive: [1] | [2] | [3] | [4] | [5] | [6] -29.2% [at 16 µM, active compounds read low] | [7] | [8] | [9]

C[C@@H]1CCCCO[C@@H](CN(C)Cc2ccc(Cl)c(Cl)c2)[C@H](C)CN([C@H](C)CO)C(=O)c2cc(NS(=O)(=O)c3ccccc3)ccc2O1
inactive: [1] | [2] | [3] | [4] | [5] | [6] 8.76% [at 1.95 µM, active compounds read low] | [7] | [8] | [9]

C[C@@H]1CCCCO[C@H](CN(C)S(=O)(=O)c2ccc(Cl)cc2)[C@@H](C)CN([C@@H](C)CO)C(=O)c2cc(NC(=O)Nc3ccc(C(F)(F)F)cc3)ccc2O1
inactive: [1] | [2] | [3] | [4] | [5] | [6] 9.63% [at 2.1 µM, active compounds read low] | [7] | [8] | [9]

COc1cccc(S(=O)(=O)N(C)C[C@H]2OCc3ccccc3-c3c(n(C)c4ccccc34)C(=O)N([C@@H](C)CO)C[C@H]2C)c1
inactive: [1] | [2] | [3] | [4] | [5] | [6] -13.7% | [7] | [8] | [9]

C[C@@H]1CCCCO[C@@H](CN(C)Cc2ccc(C(F)(F)F)cc2)[C@H](C)CN([C@H](C)CO)C(=O)c2cc(NC(=O)Cc3ccccc3)ccc2O1
inactive: [1] | [2] | [3] | [4] | [5] | [6] -36.2% | [7] | [8] | [9]

CCCC#Cc1ccc([C@@H]2[C@H]3CN(S(=O)(=O)c4ccccc4F)CCCCN3[C@H]2CO)cc1
inactive: [1] | [2] | [3] | [4] | [5] | [6] 36.9% [at 8 µM, active compounds read low] | [7] | [8] | [9]

Cc1ccc(S(=O)(=O)N(C)C[C@H]2OCCCC[C@@H](C)Oc3ccc(NS(=O)(=O)c4ccc(F)cc4)cc3C(=O)N([C@@H](C)CO)C[C@H]2C)cc1
inactive: [1] | [2] | [3] | [4] | [5] | [6] -18.9% [at 0.5 µM, active compounds read low] | [7] | [8] | [9]

C[C@H]1CCCCO[C@@H](CN(C)C(=O)Nc2ccc(C(F)(F)F)cc2)[C@@H](C)CN([C@@H](C)CO)C(=O)c2cc(NS(=O)(=O)c3cn(C)cn3)ccc2O1
inactive: [1] | [2] | [3] | [4] | [5] | [6] -16.1% | [7] | [8] | [9]

C[C@H](CO)N1C[C@H](C)[C@H](CN(C)Cc2ccc3c(c2)OCO3)Oc2ccc(NC(=O)Nc3cccc4ccccc34)cc2C1=O
inactive: [1] | [2] | [3] | [4] | [5] | [6] 49.4% [at 4.2 µM, active compounds read low] | [7] | [8] | [9]
